According to PubChem BioAssay (EPA / NIEHS):
Values joined by “and” are separate entries in the source; they are usually repeats but may differ in a detail not shown here. Equal entries are not always repeated. Inconclusive results are not listed. Some structures have more than one record in an assay (separate samples or runs), and their calls can disagree. Active and inactive are the calls of the source. Rule for the calls, unless noted: active = hit-call score of the fitted dose curve at least 0.9, where 1 is the maximum; inactive = score below 0.9.

Assays:
[1] = ATG_PBREM_CIS: Attagene CIS-FACTORIAL HepG2 Assay for human Phenobarbital-responsive Enhancer Module (PBREM) (AID 2282955); conditions: HepG2 PBREM cis-reporter, Attagene multiplexed transcription; actives raise or lower the signal
Procedure, shortened: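 Endogenous transcription factor activity was read from reporter transcripts in transiently transfected human HepG2 liver cells after 24 h dosing. RT-PCR products were fluorescently labelled, HpaI-cut and sized by capillary electrophoresis; activity fitted bidirectionally against DMSO baseline.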

[2] = molecular target: Paired box protein Pax-6 (Homo sapiens) (UniProt P26367); assay: ATG_Pax6_CIS: Attagene CIS-FACTORIAL HepG2 Assay for human Paired Box 6 (PAX6) (AID 2282956); conditions: HepG2 CIS-FACTORIAL PAX6 reporter transcription, RNA readout; actives raise or lower the signal
Sequence of Paired box protein Pax-6 (Homo sapiens) (P26367 whole entry, looked up): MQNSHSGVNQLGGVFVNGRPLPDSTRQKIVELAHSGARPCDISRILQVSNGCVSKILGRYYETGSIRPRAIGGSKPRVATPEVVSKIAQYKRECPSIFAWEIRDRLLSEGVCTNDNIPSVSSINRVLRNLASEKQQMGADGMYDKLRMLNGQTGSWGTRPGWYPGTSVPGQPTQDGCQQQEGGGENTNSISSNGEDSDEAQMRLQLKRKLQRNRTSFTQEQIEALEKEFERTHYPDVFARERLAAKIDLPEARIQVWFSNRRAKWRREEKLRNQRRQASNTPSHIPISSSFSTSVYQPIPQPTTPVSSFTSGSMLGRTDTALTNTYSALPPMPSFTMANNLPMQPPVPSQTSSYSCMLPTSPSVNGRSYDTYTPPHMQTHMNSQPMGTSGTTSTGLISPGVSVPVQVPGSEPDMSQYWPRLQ
Procedure, shortened: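 Read-out is reporter transcript level, measured by RT-PCR with fluorescent primer extension and capillary electrophoresis after 24 h dosing of transfected HepG2 cells. Activity in either direction fitted relative to DMSO control.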

[3] = ATG_PXRE_CIS: Attagene CIS-FACTORIAL HepG2 Assay for human Pregnane X Receptor Element (PXRE) (AID 2282957); conditions: HepG2 Attagene CIS-FACTORIAL PXRE reporter, mRNA; actives raise or lower the signal
Procedure, shortened: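 After a 24 h chemical incubation, total RNA from transfected HepG2 cells was reverse-transcribed and reporter cDNA amplified, FAM-labeled, HpaI-digested and sized by capillary electrophoresis. DMSO served as baseline for bidirectional curve fitting.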

[4] = ATG_PPRE_CIS: Attagene CIS-FACTORIAL HepG2 Assay for human Peroxisome Proliferator-activated Response Element (PPRE) (AID 2282958); conditions: HepG2 PPRE cis-element reporter, Attagene transcription factor profiling; actives raise or lower the signal
Procedure, shortened: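 Endogenous PPRE-driven transcription is measured in HepG2 cells carrying transfected multi-reporter constructs. Reporter transcripts are quantified by RT-PCR, HpaI digestion and capillary electrophoresis 24 h after dosing. DMSO baseline, bidirectional fit.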

[5] = ATG_RORE_CIS: Attagene CIS-FACTORIAL HepG2 Assay for human RAR-related Orphan Receptor Element (RORE) (AID 2282959); conditions: HepG2 Attagene cis-factorial RORE reporter, mRNA; actives raise or lower the signal
Procedure, shortened: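 RORE reporter transcripts reflecting endogenous factor activity were read after 24 h compound exposure of transfected HepG2 cells, using reverse transcription, PCR, fluorescent labelling and capillary electrophoresis sizing. Gain or loss fitted against DMSO.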

[6] = ATG_Sox_CIS: Attagene CIS-FACTORIAL HepG2 Assay for human SRY-box transcription factor (SOX) (AID 2282960); conditions: HepG2 Attagene cis-factorial SOX reporter, mRNA; actives raise or lower the signal
Procedure, shortened: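 Reporter transcripts, measured by RT-PCR and capillary electrophoresis of labelled fragments, report endogenous SOX transcription factor activity. Transiently transfected human HepG2 cells receive chemical for 24 h; changes in either direction are fitted relative to DMSO.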

[7] = molecular target: Transcription factor Sp1 (Homo sapiens) (UniProt P08047); assay: ATG_Sp1_CIS: Attagene CIS-FACTORIAL HepG2 Assay for human Specificity Protein 1 (Sp1) (AID 2282961); conditions: HepG2 Sp1 cis-reporter transcription, actives raise or lower the signal
Sequence of Transcription factor Sp1 (Homo sapiens) (P08047 whole entry, looked up): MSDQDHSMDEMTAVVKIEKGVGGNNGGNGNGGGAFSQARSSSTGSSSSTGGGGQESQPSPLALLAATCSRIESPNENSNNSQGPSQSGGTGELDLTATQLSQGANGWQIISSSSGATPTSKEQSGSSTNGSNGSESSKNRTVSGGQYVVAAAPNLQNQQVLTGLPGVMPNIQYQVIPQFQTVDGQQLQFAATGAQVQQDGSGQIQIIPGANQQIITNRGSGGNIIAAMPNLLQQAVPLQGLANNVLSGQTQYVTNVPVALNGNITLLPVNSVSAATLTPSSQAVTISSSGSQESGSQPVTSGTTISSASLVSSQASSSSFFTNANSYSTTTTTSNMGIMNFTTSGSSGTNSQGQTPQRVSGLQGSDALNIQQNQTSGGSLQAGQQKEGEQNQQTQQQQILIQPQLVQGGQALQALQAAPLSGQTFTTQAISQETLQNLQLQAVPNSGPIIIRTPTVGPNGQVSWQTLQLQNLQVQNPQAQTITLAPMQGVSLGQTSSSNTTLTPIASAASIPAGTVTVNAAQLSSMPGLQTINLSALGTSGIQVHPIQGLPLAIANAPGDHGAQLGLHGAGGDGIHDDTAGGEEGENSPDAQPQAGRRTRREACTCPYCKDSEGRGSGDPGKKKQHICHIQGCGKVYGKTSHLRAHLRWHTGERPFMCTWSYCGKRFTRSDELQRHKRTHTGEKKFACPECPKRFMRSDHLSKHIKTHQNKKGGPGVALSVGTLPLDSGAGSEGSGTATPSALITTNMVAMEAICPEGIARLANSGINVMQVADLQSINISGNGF
Procedure, shortened: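 Read-out is reporter transcript level, measured by RT-PCR and fluorescent capillary electrophoresis after 24 h chemical treatment. System: transiently transfected HepG2 cells reporting endogenous transcription factor activity; gain or loss fitted against DMSO baseline.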

[8] = ATG_SREBP_CIS: Attagene CIS-FACTORIAL HepG2 Assay for human Sterol Regulatory Element Binding (SREBP) (AID 2282962); conditions: HepG2 Attagene cis-factorial SREBP reporter, mRNA; actives raise or lower the signal
Procedure, shortened: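 Endogenous SREBP activity read as cis-element-driven reporter transcript in transiently transfected HepG2, 24 h post-dosing; quantified via RT-PCR plus capillary electrophoresis of fluorescent fragments. Gain or loss of signal fitted relative to DMSO baseline.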

[9] = molecular target: Signal transducer and activator of transcription 3 (Homo sapiens) (UniProt P40763); assay: ATG_STAT3_CIS: Attagene CIS-FACTORIAL HepG2 Assay for human Signal Transducer and Activator of Transcription 3 (STAT3) (AID 2282963); conditions: HepG2, Attagene cis-factorial STAT3 reporter transcription; actives raise or lower the signal
Sequence of Signal transducer and activator of transcription 3 (Homo sapiens) (P40763 whole entry, looked up): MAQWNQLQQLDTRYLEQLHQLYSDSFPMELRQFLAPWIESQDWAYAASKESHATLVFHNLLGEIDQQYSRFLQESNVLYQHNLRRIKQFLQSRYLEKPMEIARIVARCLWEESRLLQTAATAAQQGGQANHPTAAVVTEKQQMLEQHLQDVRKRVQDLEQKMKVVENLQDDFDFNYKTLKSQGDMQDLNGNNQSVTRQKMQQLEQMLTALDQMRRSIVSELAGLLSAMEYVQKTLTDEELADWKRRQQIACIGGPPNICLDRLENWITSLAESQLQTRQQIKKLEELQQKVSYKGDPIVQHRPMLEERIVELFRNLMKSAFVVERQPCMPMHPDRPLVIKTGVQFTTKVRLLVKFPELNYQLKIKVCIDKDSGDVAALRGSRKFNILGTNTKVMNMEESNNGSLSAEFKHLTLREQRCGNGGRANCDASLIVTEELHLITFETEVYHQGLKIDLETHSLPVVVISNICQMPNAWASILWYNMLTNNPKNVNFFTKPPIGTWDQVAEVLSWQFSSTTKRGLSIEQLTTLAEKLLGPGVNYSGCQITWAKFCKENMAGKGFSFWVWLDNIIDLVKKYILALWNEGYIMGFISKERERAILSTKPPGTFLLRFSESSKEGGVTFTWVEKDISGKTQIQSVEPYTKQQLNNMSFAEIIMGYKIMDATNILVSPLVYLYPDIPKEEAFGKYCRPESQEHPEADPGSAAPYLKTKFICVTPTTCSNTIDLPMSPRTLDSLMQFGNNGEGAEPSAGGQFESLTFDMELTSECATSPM
Procedure, shortened: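 Cis-factorial format: endogenous transcription factors in HepG2 drive transfected reporter units. After 24 h treatment, reporter RNA was reverse-transcribed, amplified, FAM-labelled and HpaI-digested before CE analysis; activity scored in both directions against DMSO.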

[10] = ATG_TA_CIS: Attagene CIS-FACTORIAL HepG2 Assay for human TA Basal Promoter (AID 2282964); conditions: HepG2 Attagene CIS-factorial TA basal promoter reporter; actives raise or lower the signal
Procedure, shortened: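 HepG2 cells transiently transfected with multiplexed cis-promoter reporter units, dosed 24 h. Reporter mRNA measured by RT-PCR, 6-FAM labelling, HpaI digestion and capillary electrophoresis; bidirectional fit versus DMSO baseline, serving as background control.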

[11] = ATG_TCF_b_cat_CIS: Attagene CIS-FACTORIAL HepG2 Assay for human T-Cell-Factor with beta-catenin (TCF/b-cat) (AID 2282965); conditions: HepG2 TCF/beta-catenin cis-reporter transcription, actives raise or lower the signal
Procedure, shortened: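 Endogenous TCF/LEF activity read as reporter transcript level via RT-PCR and capillary electrophoresis fluorescence in transfected HepG2, 24 h exposure; gain or loss of signal fitted against DMSO controls.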

[12] = ATG_TAL_CIS: Attagene CIS-FACTORIAL HepG2 Assay for human TAL Basal Promoter (AID 2282966); conditions: HepG2 Attagene cis-factorial TAL promoter reporter; actives raise or lower the signal;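 note: background control endpoint measuring basal TAL promoter reporter mRNA not a specific factor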
Procedure, shortened: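 Basal-promoter background-control endpoint from a multiplexed HepG2 reporter panel. Cells were exposed 24 h, then reporter mRNA was read by RT-PCR/CE fluorescence and fitted in both directions relative to DMSO.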

[13] = ATG_TGFb_CIS: Attagene CIS-FACTORIAL HepG2 Assay for human Transforming Growth Factor (TGF) (AID 2282967); conditions: HepG2 Attagene CIS TGFb reporter, mRNA transcription; actives raise or lower the signal
Procedure, shortened: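 HepG2 cells transiently transfected with cis-promoter-driven multiplexed reporter units; 24 h compound exposure. Reporter mRNA measured by RT-PCR, 6-FAM labeling, HpaI digestion and capillary electrophoresis; bidirectional fit versus DMSO baseline.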

[14] = ATG_VDRE_CIS: Attagene CIS-FACTORIAL HepG2 Assay for human Vitamin D Receptor Element (VDRE) (AID 2282968); conditions: HepG2 VDRE cis-reporter transcription, actives raise or lower the signal
Procedure, shortened: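 Measures endogenous factor activity through cis-element-driven reporter transcripts in transiently transfected HepG2. Cells are treated 24 h; reporter mRNA is quantified by RT-PCR and capillary electrophoresis; fitting is bidirectional.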

[15] = molecular target: Nuclear receptor subfamily 1 group I member 3 (Homo sapiens) (UniProt Q14994); assay: ATG_CAR_TRANS: Attagene TRANS-FACTORIAL HepG2 Assay for human Constitutive Androstane Receptor (CAR) (AID 2282969; active = hit-call score of the fitted dose curve at least 0.9, where 1 is the maximum;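 note: activators raise reporter mRNA above DMSO so AC50 marks induction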); conditions: HepG2 Attagene TRANS-FACTORIAL CAR reporter
Sequence of Nuclear receptor subfamily 1 group I member 3 (Homo sapiens) (Q14994 whole entry, looked up, the tested form may be a part): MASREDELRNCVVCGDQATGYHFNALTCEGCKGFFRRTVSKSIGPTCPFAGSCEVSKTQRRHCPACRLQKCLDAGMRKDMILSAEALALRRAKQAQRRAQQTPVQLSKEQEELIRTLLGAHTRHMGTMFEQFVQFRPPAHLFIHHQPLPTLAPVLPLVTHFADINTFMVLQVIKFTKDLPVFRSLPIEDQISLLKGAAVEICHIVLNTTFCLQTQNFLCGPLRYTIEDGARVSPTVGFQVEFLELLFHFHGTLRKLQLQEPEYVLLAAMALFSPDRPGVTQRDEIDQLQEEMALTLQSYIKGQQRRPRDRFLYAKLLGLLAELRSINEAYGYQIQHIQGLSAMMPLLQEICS
Procedure, shortened: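 Signal is reporter mRNA induction relative to DMSO, measured 24 h after dosing by RT-PCR with fluorescent primer extension and capillary electrophoresis. Human HepG2 liver cells carried transiently transfected chimeric NR-Gal4/GAL4-UAS reporter constructs.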

[16] = molecular target: Estrogen receptor (Homo sapiens) (UniProt P03372); assay: ATG_ERa_TRANS: Attagene TRANS-FACTORIAL HepG2 Assay for human Estrogen Receptor alpha (ERa) (AID 2282970; active = hit-call score of the fitted dose curve at least 0.9, where 1 is the maximum); conditions: HepG2 Attagene TRANS ERa GAL4 reporter, mRNA
Sequence of Estrogen receptor (Homo sapiens) (P03372 whole entry, looked up, the tested form may be a part): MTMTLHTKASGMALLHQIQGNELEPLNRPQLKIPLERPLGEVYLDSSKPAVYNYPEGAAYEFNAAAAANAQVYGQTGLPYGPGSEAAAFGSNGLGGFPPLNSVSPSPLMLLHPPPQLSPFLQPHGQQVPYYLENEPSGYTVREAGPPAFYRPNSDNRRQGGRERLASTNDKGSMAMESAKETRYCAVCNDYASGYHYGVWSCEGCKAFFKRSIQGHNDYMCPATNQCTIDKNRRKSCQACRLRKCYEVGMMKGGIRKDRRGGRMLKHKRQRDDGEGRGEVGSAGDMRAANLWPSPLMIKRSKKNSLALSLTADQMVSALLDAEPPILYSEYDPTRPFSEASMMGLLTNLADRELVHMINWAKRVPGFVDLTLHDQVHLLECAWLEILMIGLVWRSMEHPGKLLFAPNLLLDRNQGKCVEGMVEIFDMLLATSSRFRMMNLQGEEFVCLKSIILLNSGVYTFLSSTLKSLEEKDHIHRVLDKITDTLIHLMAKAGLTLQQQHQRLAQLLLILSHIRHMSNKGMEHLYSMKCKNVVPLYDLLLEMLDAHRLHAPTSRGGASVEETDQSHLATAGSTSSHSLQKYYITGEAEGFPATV
Procedure, shortened: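 Gal4-fusion ERa transactivation, measured as reporter transcript level in transiently transfected HepG2 cells. Exposure 24 h; RT-PCR plus capillary electrophoresis with fluorescence detection.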

[17] = molecular target: Steroid hormone receptor ERR1 (Homo sapiens) (UniProt P11474); assay: ATG_ERRa_TRANS: Attagene TRANS-FACTORIAL HepG2 Assay for human Estrogen-Related Receptor alpha (ERRa) (AID 2282971; active = hit-call score of the fitted dose curve at least 0.9, where 1 is the maximum); conditions: HepG2 Attagene TRANS reporter, ERRa transactivation
Sequence of Steroid hormone receptor ERR1 (Homo sapiens) (P11474 whole entry, looked up, the tested form may be a part): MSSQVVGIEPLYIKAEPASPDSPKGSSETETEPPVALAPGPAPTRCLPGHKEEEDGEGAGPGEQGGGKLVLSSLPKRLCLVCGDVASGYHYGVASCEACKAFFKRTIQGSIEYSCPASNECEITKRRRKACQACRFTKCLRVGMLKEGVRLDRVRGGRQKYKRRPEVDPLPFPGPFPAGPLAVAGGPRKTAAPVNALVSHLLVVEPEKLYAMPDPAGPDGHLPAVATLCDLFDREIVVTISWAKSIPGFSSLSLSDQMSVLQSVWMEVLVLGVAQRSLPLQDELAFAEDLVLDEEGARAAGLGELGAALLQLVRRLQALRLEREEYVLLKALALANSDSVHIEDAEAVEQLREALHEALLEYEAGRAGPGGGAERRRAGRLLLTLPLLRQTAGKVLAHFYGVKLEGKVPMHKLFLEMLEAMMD
Procedure, shortened: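 HepG2 cells transiently transfected with GAL4-UAS reporter units and chimeric NR-Gal4 constructs; after 24 hour compound incubation, reporter mRNA quantified by RT-PCR, fluorescent labelling and capillary electrophoresis, gain of signal versus DMSO.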

[18] = molecular target: X-box-binding protein 1 (Homo sapiens) (UniProt P17861); assay: ATG_Xbp1_CIS: Attagene CIS-FACTORIAL HepG2 Assay for human X-box Binding Protein 1 (XBP1) (AID 2282972); conditions: HepG2 XBP1 cis-element reporter, Attagene multiplex; actives raise or lower the signal
Sequence of X-box-binding protein 1 (Homo sapiens) (P17861 whole entry, looked up): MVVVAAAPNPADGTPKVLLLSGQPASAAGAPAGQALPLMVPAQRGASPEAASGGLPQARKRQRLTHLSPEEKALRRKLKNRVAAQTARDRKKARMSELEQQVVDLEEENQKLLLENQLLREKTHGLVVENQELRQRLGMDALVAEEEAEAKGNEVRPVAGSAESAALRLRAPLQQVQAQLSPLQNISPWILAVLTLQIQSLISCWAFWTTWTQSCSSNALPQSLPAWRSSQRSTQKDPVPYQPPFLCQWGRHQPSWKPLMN
Procedure, shortened: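 Reporter transcripts were quantified by RT-PCR with fluorescent primer extension and capillary electrophoresis after 24 h chemical exposure. Cells: transiently transfected HepG2 carrying cis-regulated reporter constructs; data fitted bidirectionally relative to DMSO.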

[19] = ATG_M_19_TRANS: Attagene TRANS-FACTORIAL HepG2 Assay for M19 Transcription Factor (Internal Marker) (AID 2282974; active = hit-call score of the fitted dose curve at least 0.9, where 1 is the maximum); conditions: HepG2 Attagene TRANS-FACTORIAL M19 internal marker reporter
Procedure, shortened: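 Background-control readout: after 24 h chemical exposure of transfected HepG2 carrying GAL4-driven reporter units, RNA was reverse-transcribed, amplified, fluorescently labeled and sized by capillary electrophoresis; gain-of-signal fit against DMSO.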

COc1ccc(C(c2ccc(OC)cc2)C(Cl)(Cl)Cl)cc1
outcome [1]: inactive | outcome [2]: inactive | AC50 [3]: 4.17 µM (active) [middle of 4 runs] | outcome [3]: inactive | outcome [4]: inactive | outcome [5]: inactive | outcome [6]: inactive | AC50 [7]: 24.4 µM (active) and 38.1 µM (active) | outcome [7]: inactive | outcome [8]: inactive | outcome [9]: inactive | outcome [10]: inactive | outcome [11]: inactive | outcome [12]: inactive | outcome [13]: inactive | AC50 [14]: 4.94 µM (active) and 16.3 µM (active) and 11.9 µM (active) | outcome [14]: inactive | outcome [15]: inactive | AC50 [16]: 1.53 µM (active) [middle of 4 runs] | outcome [16]: inactive | outcome [17]: inactive | AC50 [18]: 28.3 µM (active) | outcome [18]: inactive | outcome [19]: inactive

CCc1nn(C)c(C(=O)NCc2ccc(C(C)(C)C)cc2)c1Cl
AC50 [1]: 1.39 µM (active) | outcome [2]: inactive | AC50 [3]: 3.17 µM (active) | AC50 [4]: 0.462 µM (active) | outcome [5]: inactive | outcome [7]: inactive | outcome [8]: inactive | outcome [9]: inactive | outcome [10]: inactive | outcome [11]: inactive | outcome [12]: inactive | outcome [13]: inactive | AC50 [14]: 1.91 µM (active) | outcome [15]: inactive | outcome [16]: inactive | outcome [17]: inactive | AC50 [18]: 0.352 µM (active)

CCCCOC(=O)c1ccccc1C(=O)OCCCC
AC50 [1]: 27.5 µM (active) and 67 µM (active) and 50 µM (active) | outcome [1]: inactive | outcome [2]: inactive | AC50 [3]: 27.4 µM (active) [middle of 5 runs] | AC50 [5]: 29 µM (active) and 50 µM (active) | outcome [5]: inactive | outcome [6]: inactive | outcome [7]: inactive | AC50 [8]: 75.8 µM (active) | outcome [8]: inactive | outcome [9]: inactive | AC50 [10]: 39.8 µM (active) | outcome [10]: inactive | outcome [11]: inactive | outcome [12]: inactive | AC50 [13]: 65.8 µM (active) | outcome [13]: inactive | outcome [14]: inactive | outcome [15]: inactive | outcome [16]: inactive | outcome [17]: inactive | outcome [18]: inactive | outcome [19]: inactive

CON(C)C(=O)Nc1ccc(Cl)c(Cl)c1
AC50 [1]: 31.9 µM (active) and 27.2 µM (active) | outcome [1]: inactive | outcome [2]: inactive | AC50 [3]: 26.7 µM (active) [middle of 4 runs] | AC50 [4]: 69.6 µM (active) | outcome [4]: inactive | outcome [5]: inactive | outcome [7]: inactive | outcome [8]: inactive | outcome [9]: inactive | outcome [10]: inactive | outcome [11]: inactive | outcome [12]: inactive | outcome [13]: inactive | AC50 [14]: 28.7 µM (active) and 35.7 µM (active) and 23.4 µM (active) | outcome [14]: inactive | outcome [15]: inactive | outcome [16]: inactive | outcome [17]: inactive | outcome [18]: inactive | outcome [19]: inactive

Oc1ccccc1-c1ccccc1
outcome [1]: inactive | AC50 [2]: 57.7 µM (active) | outcome [2]: inactive | AC50 [3]: 13.5 µM (active) and 3.11 µM (active) | AC50 [7]: 50 µM (active) | outcome [7]: inactive | AC50 [8]: 150 µM (active) | outcome [8]: inactive | outcome [9]: inactive | outcome [10]: inactive | outcome [11]: inactive | outcome [12]: inactive | AC50 [13]: 87.5 µM (active) | outcome [13]: inactive | AC50 [14]: 38.4 µM (active) | outcome [14]: inactive | outcome [15]: inactive | AC50 [16]: 31.1 µM (active) and 27.8 µM (active) | outcome [18]: inactive | outcome [19]: inactive
